Peg3 prom inh – Peg3 promoter activity inhibition | HeLa PEG-Prom luciferase reporter, luminescence, overnight | inhibition, % at 20 µM | 1.7% of 360,000 active | AID 588405;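 active = inhibition of at least 50% at 20 µM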
TWEAK-Fn14 inh – TWEAK-Fn14 signaling inhibition | TWEAK-stimulated Fn14 reporter cells, luciferase luminescence, 8 h | inhibition, % at 10 µM | 2% of 360,000 active; in the data active = inhibition above about 50%
TROY signal inh – inhibitors of TROY-dependent NF-kB signaling. inhibition, % at 10 µM. 0.98% of 360,000 active. Q293 LMP1-TROYcd NF-kB luciferase reporter, 4 h;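 active = compounds whose plate-normalised and pattern-corrected inhibition of the luciferase reporter signal at the single screening dose is 50% or more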
MITF TRPM1 inh – MITF TRPM1 promoter inhibition in SK-MEL-5 cells. 0.83% of 330,000 active. SK-MEL-5 TRPM1 promoter luciferase, 24 h. AID 488899. inhibition, % at 12.5 µM;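 active = mean inhibition across replicates of 60% or more, whatever share of single replicates reaches that level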
Shn3 3UTR inh – Schnurri-3 reporter inhibition in Clone20 osteoblasts; AID 588674; inhibition, % at 12.5 µM; Clone20 osteoblast Shn3 3'UTR firefly luciferase, 24 h; 0.52% of 360,000 active;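 active = mean inhibition of at least 75% with every replicate also reaching 75%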
LMP1 NFkB inh – inhibitors of Epstein-Barr LMP1-induced NF-kappaB reporter; inhibition, % at 12.5 µM; LMP1-induced NF-kappaB luciferase reporter cells, luminescence; 0.69% of 350,000 active; in the data active = inhibition above about 41%
Large screens that a line does not name were inactive; ! = a repeat was not active. Compounds with a hit are over-represented: about 4.1% of the library has one in this group of screens.

COCCNC(=O)NC12CC3(C)CC(C)(CC(C)(C3)C1)C2	LMP1 NFkB inh 57
O=C(CC1Sc2ccccc2NC1=O)NCc1ccccc1 (configuration not stated)	none
CCCCCCCN(C(=O)CCl)c1cccc(C)c1	none
CCCCCCN1CCN(C2CN(Cc3cn(CCCC(=O)OC)nn3)S(=O)(=O)C2)CC1 (configuration not stated)	none (no result: Peg3 prom inh, MITF TRPM1 inh, Shn3 3UTR inh, LMP1 NFkB inh)
CC(=O)N1CCN(Cc2nc3cc(NC(=O)c4ccc(F)cc4)ccc3n2C)CC1	none
COc1ccc(N/C=C\C(=O)c2ccc3ccccc3c2)cc1	none
Cc1ccc(CC(=O)Nc2ccc(Cl)cn2)cc1	none
O=C1CC(c2ccc3c(c2)OCO3)Sc2nc3ccccc3n21 (configuration not stated)	TWEAK-Fn14 inh 89, TROY signal inh 84
COc1ccc(-c2ccc(SCC(=O)N3c4ccccc4CC3C)nn2)cc1OC (configuration not stated)	TWEAK-Fn14 inh 63.3
CC(C)(C)OC(=O)N1CCCC(C(=O)Nc2ccc(C(=O)NC3CC3)cc2)C1 (configuration not stated)	none
CCCc1cc(=O)c2c(O)ccc(OC)c2o1	LMP1 NFkB inh 55
COc1ccc(N/C(N)=N/c2nc(C)cc(C)n2)cc1	none (no result: MITF TRPM1 inh)
CCN(CC)S(=O)(=O)c1ccc(/C=C/C(=O)OCC(=O)NCc2ccc3c(c2)OCO3)cc1	none
Cn1nnnc1Sc1ncnc2scc(-c3cccc(C(F)(F)F)c3)c12	Peg3 prom inh 95, TWEAK-Fn14 inh 90, TROY signal inh 58, MITF TRPM1 inh 75
O=C(CN1C(=O)NC(Cc2ccccc2)C1=O)Nc1ccccc1 (configuration not stated)	TWEAK-Fn14 inh 96.8 (no result: TROY signal inh)
CC(C)CCn1c(SCC(=O)N2CC(=O)Nc3ccccc32)nc2scc(-c3cccs3)c2c1=O	none
CC(OC(=O)c1ccc([N+](=O)[O-])o1)C(=O)Nc1nc(-c2ccc(F)c(F)c2)cs1 (configuration not stated)	none
O=C(Nc1cccc(C(F)(F)F)c1)n1cc(-c2ccccn2)c(N2CCOCC2)n1	none
O=c1[nH]c2ccccc2cc1CN(Cc1cccnc1)S(=O)(=O)c1ccc(Cl)cc1	none
COc1ccc(C2c3ccc4ccccc4c3Oc3ncn(CCN(C)C)c(=N)c32)cc1 (configuration not stated)	Peg3 prom inh 92.3, MITF TRPM1 inh 95.0
OCC1CCCCN1C(=S)Nc1cccc(Cl)c1 (configuration not stated)	none
COc1ccc(-c2ccc3oc(-c4ccc(OC)cc4)c(C#CCO)c3c2)cc1	TWEAK-Fn14 inh 52.9
CCn1cc(CN2CCC(C(=O)Nc3cccc(-c4cccc(F)c4)c3)CC2)cn1	none
Cc1csc(NC(=O)CN2C(=O)C3CC=CCC3C2=O)n1 (configuration not stated)	TWEAK-Fn14 inh 73.4 (no result: TROY signal inh)
COc1ccc(/C=C/CN2CCN(Cc3ccc(F)cc3)C(CCO)C2)cc1 (configuration not stated)	none
CCOC(=O)c1c(NC(=O)CSc2nc3ccc(OC)cc3[nH]2)sc2c1CC(C)(C)NC2(C)C	Peg3 prom inh 91
CCCCc1c(O)cc(C)[nH]c1=O	none
CCCCCCCCCn1c2c(c(=N)c3c1CCC3)CCC2	Peg3 prom inh 65.6, TROY signal inh 51.5, MITF TRPM1 inh 78.3
Nc1c(Cl)ncnc1Nc1ccc(C(=O)O)cc1	none
Cc1ccc(C)c(N2CC(C(=O)O)CC2=O)c1 (configuration not stated)	none
Cc1cc(OCC(=O)Nc2sc3c(c2C#N)CC(C)(C)NC3(C)C)c(C(C)C)cc1Cl	none
CCN(CC)S(=O)(=O)c1ccc(NC(=O)c2ccc(N(C)S(C)(=O)=O)cc2)cc1	TWEAK-Fn14 inh 50
Cc1ccc(S(=O)(=O)CCC(=O)OC(C)C(=O)NC2CCCCC2C)cc1 (configuration not stated)	none
CCC(C(N)=O)N1C(=O)C2C3CCC(C3)C2C1=O (configuration not stated)	none (no result: MITF TRPM1 inh)
CC(=O)Nc1nc(-c2ccc3c(c2)CC(C)N3C(=O)C2CC2)c(C)s1 (configuration not stated)	LMP1 NFkB inh 78.9
Cc1cccc(Oc2nc(-c3cccc([N+](=O)[O-])c3)nc3ccccc23)c1C	none
O=C(Nc1ccccc1NC(=O)c1c(F)c(F)c(F)c(F)c1F)c1c(F)c(F)c(F)c(F)c1F	Peg3 prom inh 68
OCCNc1nc2ccccc2nc1NCCO	none
COc1ccccc1CNS(=O)(=O)c1ccc(-c2cnc(C3CC3)o2)cc1	LMP1 NFkB inh 45
NC(=NCCCCCCN=C(N)/N=C(\N)Nc1ccc(Cl)cc1)/N=C(\N)Nc1ccc(Cl)cc1	Peg3 prom inh 102!
N#Cc1c2c(c(Nc3ccc(O)cc3)n3c1nc1ccccc13)CCC2	none
O=C(NC1CCCCC1)c1ccc(-c2cccc([N+](=O)[O-])c2)o1	none
CCOc1c(Cl)cc(CNc2ccc(S(N)(=O)=O)cc2)cc1OC	none
COc1ccc(C2c3ccc4ccccc4c3Oc3ncn(CCO)c(=N)c32)cc1 (configuration not stated)	Peg3 prom inh 103.2, MITF TRPM1 inh 77.5
O=C1NC[C@H](c2ccccc2)OC(=O)[C@@H](Cc2ccc(F)cc2)CC/C=C/C[C@@H]1CC(=O)N(CCO)Cc1ccccc1	none
COc1ccccc1N1CCN(C2CCCN(Cc3ccccc3OCCO)C2)CC1 (configuration not stated)	none
Cc1c(NC(=O)c2cccc(NC(=O)COc3ccccc3C#N)c2)c(=O)n(-c2ccccc2)n1C	LMP1 NFkB inh 54
O=C(Nc1ccccc1C(=O)N1CCCCC1)c1cccc(S(=O)(=O)N2CCOCC2)c1	TWEAK-Fn14 inh 59.5 (no result: TROY signal inh)
O=C(/C=C/[C@H]1O[C@@H](n2cnc3c(NC(=O)c4ccccc4)ncnc32)[C@H](O)[C@@H]1O)NCc1ccco1	none (no result: MITF TRPM1 inh, LMP1 NFkB inh)
CN(C)c1ccc(/C=N/Nc2cccc(C(=O)O)c2)cc1	MITF TRPM1 inh 84, Shn3 3UTR inh 92, LMP1 NFkB inh 61
O=C(/C=C/Nc1ccc(Br)cc1F)c1ccccc1	TWEAK-Fn14 inh 86.2, TROY signal inh 76.0, LMP1 NFkB inh 65.3
CCCOc1ccc(C(=O)CCNC(Cc2c[nH]c3ccccc23)C(=O)O)cc1 (configuration not stated)	none
Cc1ccc(NC(=O)Nc2c(C)[nH]c(=O)[nH]c2=O)cc1Cl	none
COc1ccc2[nH]c3c(C)c4ccncc4c(C)c3c2c1	Peg3 prom inh 107, TWEAK-Fn14 inh 54, MITF TRPM1 inh 95
COc1ccccc1N1CCN(C(=O)c2ccc3nc(-c4ccco4)c(-c4ccco4)nc3c2)CC1	Peg3 prom inh 52
Cc1ccc(NC(=O)C2COc3ccccc3O2)cc1S(=O)(=O)N1CCOCC1 (configuration not stated)	none
CC1(C)CC(=O)c2sc(NC(=O)c3cccs3)nc2C1	TWEAK-Fn14 inh 53.7
